Data as given in PubChem BioAssay AID1159580 (chemical genetic matrix, 2015).
Screen size: about 5,500 compounds; about 2,000 (36%) were called active. Not shown: some 18% with an inconclusive outcome. No stated cut-off is given here; in the data, active means normalized growth mostly below about 0.91 (no sharp cut-off); inconclusive means no clear call, values can overlap the other calls; inactive means mostly above about 0.92. This is one part of the list.

Assay: chemical genetic growth profiling, strain panel (AID 1159580);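 further: tested at 20 µM; growth read once vehicle control cultures reached saturation at 30 °C; 1 = growth at the plate median or of vehicle wells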
Details: growth OD
[1] = S. cerevisiae deletion strains, locus YHR030C, strain SLT2, stronger effect = lower value
[2] = S. cerevisiae deletion strains, locus YAL013W, strain DEP1, stronger effect = lower value
[3] = S. cerevisiae deletion strains, locus YGR078C, strain PAC10, stronger effect = lower value
[4] = S. cerevisiae deletion strains, locus YNL128W, strain TEP1, stronger effect = lower value
[5] = S. cerevisiae deletion strains, locus YPL241C, strain CIN2, stronger effect = lower value

Measured: normalized growth

O=C1CCO1
inactive: [1] 0.984 | S. cerevisiae deletion strains, locus YHR079C, strain IRE1, stronger effect = lower value 0.99 | S. cerevisiae deletion strains, locus YJL095W, strain BCK1, stronger effect = lower value 0.999 | S. cerevisiae deletion strains, locus YJR066W, strain TOR1, stronger effect = lower value 0.946 | S. cerevisiae deletion strains, locus YLR113W, strain HOG1, stronger effect = lower value 0.942 | S. cerevisiae deletion strains, locus YNL183C, strain NPR1, stronger effect = lower value 0.951 | S. cerevisiae deletion strains, locus YOR231W, strain MKK1, stronger effect = lower value 0.996 | S. cerevisiae deletion strains, locus YPL256C, strain CLN2, stronger effect = lower value 0.992

CC1(C)/C(=N/OC(=O)c2cccc(C(F)(F)F)c2)[C@]2(C)CCC1C2
inactive: [2] 1.01 | S. cerevisiae deletion strains, locus YBR229C, strain ROT2, stronger effect = lower value 1.01 | S. cerevisiae deletion strains, locus YDL101C, strain DUN1, stronger effect = lower value 1.04 | S. cerevisiae deletion strains, locus YDL134C, strain PPH21, stronger effect = lower value 1 | S. cerevisiae deletion strains, locus YDR150W, strain NUM1, stronger effect = lower value 0.989 | S. cerevisiae deletion strains, locus YEL061C, strain CIN8, stronger effect = lower value 1.04 | [3] 0.996 | S. cerevisiae deletion strains, locus YGR229C, strain SMI1, stronger effect = lower value 0.999 | [1] 0.88 | S. cerevisiae deletion strains, locus YHR087W, strain rtc3, stronger effect = lower value 0.99 | S. cerevisiae deletion strains, locus YJR043C, strain POL32, stronger effect = lower value 0.978 | S. cerevisiae deletion strains, locus YJR075W, strain HOC1, stronger effect = lower value 0.979 | S. cerevisiae deletion strains, locus YKL190W, strain CNB1, stronger effect = lower value 1.01 | S. cerevisiae deletion strains, locus YLR039C, strain RIC1, stronger effect = lower value 0.977 | S. cerevisiae deletion strains, locus YLR058C, strain SHM2 (second series), stronger effect = lower value 1.01 | S. cerevisiae deletion strains, locus YLR085C, strain ARP6, stronger effect = lower value 1 | S. cerevisiae deletion strains, locus YLR262C, strain YPT6, stronger effect = lower value 0.964 | S. cerevisiae deletion strains, locus YMR219W, strain ESC1, stronger effect = lower value 0.987 | S. cerevisiae deletion strains, locus YMR263W, strain SAP30, stronger effect = lower value 0.967 | S. cerevisiae deletion strains, locus YMR307W, strain GAS1, stronger effect = lower value 0.741 | [4] 1.01 | S. cerevisiae deletion strains, locus YNL153C, strain GIM3, stronger effect = lower value 0.963 | S. cerevisiae deletion strains, locus YNL298W, strain CLA4 (second series), stronger effect = lower value 0.987 | S. cerevisiae deletion strains, locus YNL322C, strain KRE1, stronger effect = lower value 1.02 | S. cerevisiae deletion strains, locus YNR030W, strain Alg12, stronger effect = lower value 1.01 | S. cerevisiae deletion strains, locus YOL006C, strain TOP1, stronger effect = lower value 0.898 | S. cerevisiae deletion strains, locus YPL055C, strain LGE1, stronger effect = lower value 1 | [5] 1.01 | S. cerevisiae deletion strains, locus YPR135W, strain CTF4, stronger effect = lower value 1.06 | S. cerevisiae strains, strain wild type, stronger effect = lower value 0.999
active: S. cerevisiae deletion strains, locus YML094W, strain GIM5, stronger effect = lower value 1.18 [resistant]

NC(=NCCC[C@H](N)C(=O)O)NO
inactive: [2] 1.03 | S. cerevisiae deletion strains, locus YAL040C, strain CLN3, stronger effect = lower value 1 | S. cerevisiae deletion strains, locus YCL061C, strain MRC1 (second series), stronger effect = lower value 1.01 | S. cerevisiae deletion strains, locus YDR363W, strain ESC2, stronger effect = lower value 1.02 | S. cerevisiae deletion strains, locus YER002W, strain NOP16, stronger effect = lower value 1.01 | [3] 1.02 | [4] 1 | S. cerevisiae deletion strains, locus YNL175C, strain NOP13, stronger effect = lower value 1 | S. cerevisiae deletion strains, locus YNL197C, strain WHI3, stronger effect = lower value 1.01 | S. cerevisiae deletion strains, locus YNL224C, strain SQS1, stronger effect = lower value 0.992 | S. cerevisiae deletion strains, locus YOR083W, strain WHI5 (second series), stronger effect = lower value 1.01 | [5] 1.01
